# Source: PubChem BioAssay (NCI)
# Several values for one entry are separate records, joined by “and”; a condition that tells them apart may be missing. Equal entries are not always repeated. About 83,000 compounds went through this panel and 20% of them were active in at least one assay; those are over-represented in the sample as a whole.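 Single-concentration screen, 48 h exposure, 96-well plates. Endpoint: percent growth. Below 10 = active.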 Activity calls are given as the source filed them.
# System: HL-60(TB) leukemia
# Assay: NCI-60 one-dose screen, 48 h (100 = growth as untreated, 0 = no growth, -100 = all killed)
# Conditions: 10 µM unless noted
row,SMILES,growth
1,Cc1c(-n2nnc(-c3nc4ccccc4s3)c2N)c(=O)n(-c2ccccc2)n1C,99.2% (inactive)
2,CCn1cc(C(=O)N/N=C/c2cccs2)c(=O)c2cc(F)c(N3CCNC(C)C3)c(F)c21 (stereo not given),105% (inactive)
3,NCCCNc1nc2ccccc2c2c(=O)c3cccc(F)c3sc12,13.9% (inactive)
4,O=C(/C=C/c1ccc(Cl)cc1)c1ccc(Br)cc1,81.4% (inactive)
5,Cc1cc(C)n(Cc2cc(C(C)(C)C)cc(C(C)(C)C)c2)c(=O)c1C#N,100% (inactive)
6,CC1=C(C#N)C(C)(C)C(C#N)=C(C)N1,98.6% (inactive)
7,Cn1cccc1/C=C1/SC(=S)N(CCc2ccc(O)cc2)C1=O,1.22% (active)
8,COc1ccc(-c2cn(-c3ccccc3)c(-c3ccccc3)n2)cc1OC,8.37% (active)
9,Cc1cc(C(C)(C)c2cc(C)c(O)c(CN(C)C)c2)cc(CN(C)C)c1O,81.1% (inactive)
10,O=C(CC(=O)c1ccccc1F)Nc1ccc([N+](=O)[O-])cc1,98.2% (inactive)
11,NC(=O)C1CC2C=CC1C2 (stereo not given),108% (inactive) and 106% (inactive)
12,CN1C(=O)/C(=C/c2cn(-c3ccccc3)nc2-c2ccccc2)SC1=S,109% (inactive)
13,CCOC(=O)c1ccc2[nH]c(-c3ccccc3)cc(=O)c2c1,95.3% (inactive)
14,CC(=O)c1ccc2c(c1)c1ccccc1n2C,84.1% (inactive)
15,CS(=O)(=O)c1nccc(-c2c(-c3cccc(OCCc4ccccc4)c3)nc3sccn23)n1,99.4% (inactive)
16,Cc1ccc(NC2=C(Cl)C(=O)c3nc(C)ccc3C2=O)cc1,-10.8% (active)
17,Cc1ccc(S(=O)(=O)N2C/C(=C\c3cc(F)cc(F)c3)C(=O)/C(=C/c3cc(F)cc(F)c3)C2)cc1,10.9% (inactive)
18,Cc1ccc(S(=O)(=O)Nc2sccc2-c2nc(-c3ccccc3)no2)cc1,105% (inactive)
19,CCCCN(CCCC)CC(C)(C)C(O)c1ccc(OC)c2ccccc12 (stereo not given),56.3% (inactive)
20,CC(C)(C)n1cc(-c2ccnc(NCCCNS(=O)(=O)c3ccc(Cl)cc3)c2)c(-c2cccc(F)c2)n1,85.8% (inactive)

row,SMILES,growth
1,COC(=O)CC[C@@H]1O[C@@H](c2cccc(C(F)(F)F)c2)[C@@H](O)[C@H]1O,105% (inactive)
2,Fc1ccc(-c2nnc(-c3c(-c4ccc(F)cc4)nc4ncccn34)o2)cc1,87.8% (inactive)
3,CC(C)CC(CC1=CCC2CC1C2(C)C)C1=C(O)C(C)(C)C(=O)C(C)(C)C1=O (stereo not given),-45.3% (active)
4,C1CCC([PH+](C2CCCCC2)C2CCCCC2[PH+](C2CCCCC2)C2CCCCC2)CC1.[Au].[CH-]1CCCCC1C1CCCC[N-]1 (stereo not given),-29.9% (active)
5,C=CC[Se]C(=O)Cc1c(C)n(C(=O)c2ccc(Cl)cc2)c2ccc(OC)cc12,-53.3% (active)
6,CN(CCC(=O)/C(=C\c1ccccc1)c1ccc(Cl)cc1)Cc1ccccc1,41% (inactive)
7,COC(=O)[C@]12CC[C@@H](C(/C=C/c3cccnc3)=N/O)[C@@H]1[C@H]1CC[C@@H]3[C@@]4(C)CC(=C/c5cccnc5)/C(=N/O)C(C)(C)[C@@H]4CC[C@@]3(C)[C@]1(C)CC2,2.86% (active)
8,CCOC(=O)c1cc2c(n1Cc1ccccc1OC)-c1oncc1CCC2,14.4% (inactive)
9,CCOC(=O)C1=C(N)Oc2c(sc3c(F)cccc23)C1c1ccc(O)cc1 (stereo not given),18.4% (inactive)
10,CCCCOc1ccc(/C=N/NC(N)=S)cc1,60.5% (inactive)
11,COc1cc(Cl)cc(-c2nn(C(=O)NCCN3CCOCC3)cc2-c2ccncc2)c1,55.7% (inactive)
12,COc1cc(-c2nc(SC(C)C)nc(Nc3cccc(C)c3)c2C#N)cc(OC)c1OC,98.3% (inactive)
13,C=C1C(=O)O[C@H]2[C@H]1CC/C(COC(=O)NCc1c[nH]c3ccc(OC)cc13)=C\CC[C@@]1(C)O[C@@H]21,-35.8% (active)
14,CCC1S/C(=N\N=C(/C)c2ccc[nH]2)N(c2ccccc2)C1=O (stereo not given),-63.7% (active)
15,COC(=O)c1n[nH]c2ccc3nc(-c4cn[nH]c4C(F)(F)F)c4c(c3c12)CCCC4,70% (inactive)
16,COc1cc(-c2nc(SCCC(C)C)nc(Nc3ccccc3Cl)c2C#N)cc(OC)c1OC,101% (inactive)
17,CCOC(=O)c1c(C)[nH]c(C)c1C=O,71.4% (inactive)
18,NC(N)=NC1CCCCC1,94.4% (inactive)
19,CN1CCN(c2ccc3nc(-c4c(N)c5c(F)cccc5[nH]c4=O)[nH]c3c2)CC1,12.9% (inactive) and 3.6% (active)
20,COc1cc(OC)c2c(c1)c1nc3cc(C)c(C)cc3nc1n2CCN(C)C,103% (inactive)
